From the supplement of paper PMC10849652
About 8,800 targets were measured; listed, in parts, are those with a hit and a random draw of the rest. About 0.5% of all pairs of compound and target were hits. Values without a mark were called inactive.

Tests used:
Assay in all cases: log2 fold change, soluble protein after heating vs DMSO (PISA); higher = thermal stabilisation; K562 lysate, 10 uM; active = over 0.2 and 3.5 SD of the protein, either way, in both replicates (recomputed)
lapatinib = compound: CS(=O)(=O)CCNCc1ccc(-c2ccc3ncnc(Nc4ccc(OCc5cccc(F)c5)c(Cl)c4)c3c2)o1 [lapatinib]
How it was run: (§1)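 A 30 min treatment with 10 μM compound was applied to crude K562 extract at 1 mg/mL protein in PBS pH 7.4 with 1 mM MgCl2. Heating for 3 min spanned 48°C-58°C, after which aliquots were pooled, adjusted to 0.5% NP-40 at 4°C and spun at 21,000xg for 90 min. TMTpro 16plex LC-MS/MS of the supernatant, with channel sums equalised, gave values recorded as log-two fold change in thermal stability against solvent controls, from duplicates.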

pictilisib = compound: CS(=O)(=O)N1CCN(Cc2cc3nc(-c4cccc5[nH]ncc45)nc(N4CCOCC4)c3s2)CC1 [pictilisib]
How it was run: as §1

crizotinib = compound: C[C@@H](Oc1cc(-c2cnn(C3CCNCC3)c2)cnc1N)c1c(Cl)ccc(F)c1Cl [crizotinib]
How it was run: as §1

[1] = compound: C[C@H](C1=CC=C(C=C1)C(=O)NC2=C3C=CNC3=NC=C2)N
How it was run: as §1

duvelisib = compound: C[C@H](Nc1ncnc2nc[nH]c12)c1cc2cccc(Cl)c2c(=O)n1-c1ccccc1 [duvelisib]
How it was run: as §1

gandotinib = compound: Cc1cc(Nc2cc(CN3CCOCC3)c3nc(C)c(Cc4ccc(Cl)cc4F)n3n2)n[nH]1 [gandotinib]
How it was run: as §1

tozasertib = compound: Cc1cc(Nc2cc(N3CCN(C)CC3)nc(Sc3ccc(NC(=O)C4CC4)cc3)n2)n[nH]1 [tozasertib]
How it was run: as §1

doramapimod = compound: Cc1ccc(-n2nc(C(C)(C)C)cc2NC(=O)Nc2ccc(OCCN3CCOCC3)c3ccccc23)cc1 [doramapimod]
How it was run: as §1

bafetinib = compound: Cc1ccc(NC(=O)c2ccc(CN3CC[C@H](N(C)C)C3)c(C(F)(F)F)c2)cc1Nc1nccc(-c2cncnc2)n1 [bafetinib]
How it was run: as §1

[2] = compound: Cc1cccc(CC(=O)N2CCc3c2ccc(-c2cn(C)c4ncnc(N)c24)c3F)n1
How it was run: as §1

Sequence of UniProt Q68CZ6 (Q68CZ6 whole entry, looked up): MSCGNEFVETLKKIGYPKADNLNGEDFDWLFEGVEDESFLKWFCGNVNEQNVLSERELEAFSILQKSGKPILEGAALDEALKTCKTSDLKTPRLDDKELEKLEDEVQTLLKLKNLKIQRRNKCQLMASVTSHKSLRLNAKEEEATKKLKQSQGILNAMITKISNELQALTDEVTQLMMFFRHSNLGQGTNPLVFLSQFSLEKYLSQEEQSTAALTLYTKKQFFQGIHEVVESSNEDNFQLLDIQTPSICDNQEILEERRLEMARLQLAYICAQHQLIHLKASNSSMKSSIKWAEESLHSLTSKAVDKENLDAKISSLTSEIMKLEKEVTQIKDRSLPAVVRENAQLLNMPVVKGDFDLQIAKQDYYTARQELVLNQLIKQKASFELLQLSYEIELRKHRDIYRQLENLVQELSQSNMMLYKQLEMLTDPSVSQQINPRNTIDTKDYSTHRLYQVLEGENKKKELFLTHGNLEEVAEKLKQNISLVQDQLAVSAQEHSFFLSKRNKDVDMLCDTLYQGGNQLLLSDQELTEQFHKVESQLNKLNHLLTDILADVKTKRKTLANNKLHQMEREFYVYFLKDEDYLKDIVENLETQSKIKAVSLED
Sequence of UniProt Q03013 (Q03013 whole entry, looked up): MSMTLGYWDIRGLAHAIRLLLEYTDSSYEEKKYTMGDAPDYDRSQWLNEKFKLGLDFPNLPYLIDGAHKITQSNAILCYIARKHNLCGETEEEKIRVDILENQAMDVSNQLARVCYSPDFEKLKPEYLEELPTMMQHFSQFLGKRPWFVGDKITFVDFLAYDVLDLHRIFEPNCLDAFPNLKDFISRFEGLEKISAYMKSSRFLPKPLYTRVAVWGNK
Sequence of UniProt Q9Y2X7 (Q9Y2X7 whole entry, looked up): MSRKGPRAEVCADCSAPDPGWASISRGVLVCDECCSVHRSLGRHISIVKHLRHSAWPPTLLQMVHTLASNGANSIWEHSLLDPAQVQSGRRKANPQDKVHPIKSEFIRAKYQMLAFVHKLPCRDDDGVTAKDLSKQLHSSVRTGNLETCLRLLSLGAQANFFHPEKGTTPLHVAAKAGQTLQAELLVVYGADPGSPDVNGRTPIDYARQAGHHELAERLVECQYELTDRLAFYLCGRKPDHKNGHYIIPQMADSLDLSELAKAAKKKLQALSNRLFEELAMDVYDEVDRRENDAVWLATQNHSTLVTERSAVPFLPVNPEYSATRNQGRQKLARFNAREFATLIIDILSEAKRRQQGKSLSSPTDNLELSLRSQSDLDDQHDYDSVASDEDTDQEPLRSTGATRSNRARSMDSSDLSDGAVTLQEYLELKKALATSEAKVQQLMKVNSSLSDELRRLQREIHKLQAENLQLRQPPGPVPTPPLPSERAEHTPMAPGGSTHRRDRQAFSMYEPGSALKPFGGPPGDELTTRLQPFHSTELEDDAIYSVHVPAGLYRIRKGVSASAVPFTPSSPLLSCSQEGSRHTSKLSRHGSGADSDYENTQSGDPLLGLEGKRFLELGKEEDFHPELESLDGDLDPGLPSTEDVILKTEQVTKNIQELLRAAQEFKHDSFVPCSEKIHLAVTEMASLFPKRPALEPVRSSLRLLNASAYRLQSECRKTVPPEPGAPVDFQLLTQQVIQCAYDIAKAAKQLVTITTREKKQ
Sequence of UniProt Q9Y223 (Q9Y223 whole entry, looked up): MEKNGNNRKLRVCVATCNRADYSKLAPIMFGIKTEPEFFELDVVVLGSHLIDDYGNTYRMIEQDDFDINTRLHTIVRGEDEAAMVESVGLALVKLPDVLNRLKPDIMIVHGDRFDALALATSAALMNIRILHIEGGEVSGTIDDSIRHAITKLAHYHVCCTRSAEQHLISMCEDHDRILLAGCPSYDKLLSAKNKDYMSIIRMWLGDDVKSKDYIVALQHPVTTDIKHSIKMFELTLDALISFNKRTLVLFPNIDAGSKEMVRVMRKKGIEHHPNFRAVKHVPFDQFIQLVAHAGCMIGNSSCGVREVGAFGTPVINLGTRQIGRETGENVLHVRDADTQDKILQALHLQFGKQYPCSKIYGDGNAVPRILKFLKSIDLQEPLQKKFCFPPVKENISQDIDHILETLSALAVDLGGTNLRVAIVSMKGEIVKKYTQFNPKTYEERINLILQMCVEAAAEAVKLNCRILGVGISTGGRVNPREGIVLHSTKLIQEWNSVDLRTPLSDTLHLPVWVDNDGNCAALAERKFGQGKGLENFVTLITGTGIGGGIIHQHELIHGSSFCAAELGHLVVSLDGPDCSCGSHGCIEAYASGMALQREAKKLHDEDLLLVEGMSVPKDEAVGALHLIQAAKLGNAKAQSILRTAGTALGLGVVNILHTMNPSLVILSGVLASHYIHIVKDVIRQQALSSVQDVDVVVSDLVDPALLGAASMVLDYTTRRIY
Sequence of UniProt Q99714 (Q99714 whole entry, looked up): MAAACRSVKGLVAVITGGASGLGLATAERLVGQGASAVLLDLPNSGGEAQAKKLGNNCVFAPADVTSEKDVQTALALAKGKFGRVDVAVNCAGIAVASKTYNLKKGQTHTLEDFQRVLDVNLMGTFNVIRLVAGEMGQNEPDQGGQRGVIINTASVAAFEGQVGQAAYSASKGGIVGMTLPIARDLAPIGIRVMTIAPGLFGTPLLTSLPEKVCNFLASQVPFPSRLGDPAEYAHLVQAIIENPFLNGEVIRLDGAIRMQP
Sequence of UniProt Q9UBN7 (Q9UBN7 whole entry, looked up): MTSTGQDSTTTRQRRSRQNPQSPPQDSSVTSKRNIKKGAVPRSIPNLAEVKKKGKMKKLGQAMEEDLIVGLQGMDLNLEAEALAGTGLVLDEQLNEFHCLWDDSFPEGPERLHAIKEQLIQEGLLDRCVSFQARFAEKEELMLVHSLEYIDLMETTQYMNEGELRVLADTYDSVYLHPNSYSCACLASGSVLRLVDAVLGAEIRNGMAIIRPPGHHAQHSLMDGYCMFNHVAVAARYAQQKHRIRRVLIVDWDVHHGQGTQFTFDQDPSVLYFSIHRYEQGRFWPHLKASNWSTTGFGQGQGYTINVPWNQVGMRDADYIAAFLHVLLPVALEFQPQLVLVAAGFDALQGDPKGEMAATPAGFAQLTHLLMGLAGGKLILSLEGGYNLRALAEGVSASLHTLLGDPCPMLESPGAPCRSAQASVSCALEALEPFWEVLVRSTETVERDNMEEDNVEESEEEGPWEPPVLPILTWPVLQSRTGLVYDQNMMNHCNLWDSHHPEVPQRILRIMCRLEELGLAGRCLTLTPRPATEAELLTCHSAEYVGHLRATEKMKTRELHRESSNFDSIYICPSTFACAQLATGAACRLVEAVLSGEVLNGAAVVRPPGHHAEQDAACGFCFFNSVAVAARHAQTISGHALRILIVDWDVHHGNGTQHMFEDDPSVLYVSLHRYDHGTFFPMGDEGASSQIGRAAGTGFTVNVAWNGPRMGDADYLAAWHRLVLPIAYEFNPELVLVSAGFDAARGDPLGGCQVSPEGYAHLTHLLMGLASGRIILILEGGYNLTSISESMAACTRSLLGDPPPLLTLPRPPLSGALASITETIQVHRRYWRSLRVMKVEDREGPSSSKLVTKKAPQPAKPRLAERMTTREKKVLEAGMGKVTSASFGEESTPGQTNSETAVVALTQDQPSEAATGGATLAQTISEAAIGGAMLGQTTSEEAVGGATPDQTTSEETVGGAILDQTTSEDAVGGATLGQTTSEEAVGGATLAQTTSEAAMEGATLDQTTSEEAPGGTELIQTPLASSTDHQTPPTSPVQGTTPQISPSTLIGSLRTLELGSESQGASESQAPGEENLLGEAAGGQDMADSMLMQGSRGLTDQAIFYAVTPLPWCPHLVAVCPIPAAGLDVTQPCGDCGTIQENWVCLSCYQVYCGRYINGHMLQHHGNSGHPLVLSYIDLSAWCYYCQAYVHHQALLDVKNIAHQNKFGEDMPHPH
Sequence of UniProt Q14103 (Q14103 whole entry, looked up): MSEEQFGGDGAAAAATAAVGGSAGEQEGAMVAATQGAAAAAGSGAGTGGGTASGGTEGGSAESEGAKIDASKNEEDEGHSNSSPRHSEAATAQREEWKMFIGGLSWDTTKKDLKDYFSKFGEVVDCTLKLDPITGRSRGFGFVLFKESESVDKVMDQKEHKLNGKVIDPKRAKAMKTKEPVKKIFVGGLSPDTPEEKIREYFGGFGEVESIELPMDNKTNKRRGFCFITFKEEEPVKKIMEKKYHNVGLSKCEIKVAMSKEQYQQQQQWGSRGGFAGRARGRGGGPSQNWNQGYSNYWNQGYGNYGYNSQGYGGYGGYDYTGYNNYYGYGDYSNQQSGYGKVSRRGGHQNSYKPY
Sequence of UniProt Q9H1B7 (Q9H1B7 whole entry, looked up): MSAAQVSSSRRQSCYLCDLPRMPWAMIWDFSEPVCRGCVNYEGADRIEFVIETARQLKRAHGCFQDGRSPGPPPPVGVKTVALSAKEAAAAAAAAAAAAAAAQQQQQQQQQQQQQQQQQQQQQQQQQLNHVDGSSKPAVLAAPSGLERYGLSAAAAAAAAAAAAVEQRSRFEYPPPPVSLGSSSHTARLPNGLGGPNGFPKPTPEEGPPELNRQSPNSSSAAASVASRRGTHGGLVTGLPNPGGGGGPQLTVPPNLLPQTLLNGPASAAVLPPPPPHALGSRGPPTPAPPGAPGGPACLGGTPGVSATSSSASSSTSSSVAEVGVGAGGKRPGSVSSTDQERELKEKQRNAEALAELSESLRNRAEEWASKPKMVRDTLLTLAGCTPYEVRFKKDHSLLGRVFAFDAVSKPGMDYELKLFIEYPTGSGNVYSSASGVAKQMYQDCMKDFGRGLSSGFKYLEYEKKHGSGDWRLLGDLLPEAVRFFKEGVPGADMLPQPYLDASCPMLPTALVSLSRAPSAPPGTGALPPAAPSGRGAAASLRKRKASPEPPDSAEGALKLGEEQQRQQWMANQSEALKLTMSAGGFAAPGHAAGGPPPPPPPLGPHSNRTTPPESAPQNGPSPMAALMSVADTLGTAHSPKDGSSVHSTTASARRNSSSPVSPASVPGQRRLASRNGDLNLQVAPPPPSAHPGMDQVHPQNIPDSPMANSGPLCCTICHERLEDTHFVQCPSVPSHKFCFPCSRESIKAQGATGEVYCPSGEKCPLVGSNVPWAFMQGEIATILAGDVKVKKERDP

Row | Target | log2 fold change (lapatinib) | log2 fold change (pictilisib) | log2 fold change (crizotinib) | log2 fold change [1] | log2 fold change (duvelisib) | log2 fold change (gandotinib) | log2 fold change (tozasertib) | log2 fold change (doramapimod) | log2 fold change (bafetinib) | log2 fold change [2]
1 | INPPL1 (UniProt O15357) | 0.023 | 0.006 | -0.047 | -0.05 | -0.004 | -0.065 | 0.029 | 0.01 | -0.05 | 0.03
2 | HDAC3 (UniProt O15379) | 0.02 | 0.008 | 0.015 | 0.076 | -0.067 | -0.015 | 0.054 | -0.024 | -0.005 | -0.045
3 | GOLGA6B (UniProt A6NDN3) | -0.105 | -0.061 | -0.193 | -0.105 | 0.121 | 0.109 | 0.027 | -0.381 | -0.04 | 0
4 | HAUS3 (UniProt Q68CZ6) | -0.011 | -0.001 | -0.084 | 0.013 | -0.042 | -0.059 | 0.014 | -0.034 | -0.11 | 0.079
5 | INTS8 (UniProt Q75QN2) | 0.028 | 0.104 | -0.046 | 0.015 | -0.051 | -0.163 | 0.04 | 0.021 | -0.142 | 0.036
6 | HNRNPD isoform 3 (UniProt Q14103) | -0.062 | 0.126 | -0.07 | -0.08 | 0.043 | 0.094 | -0.078 | 0.045 | 0.166 | 0.033
7 | HK2 (UniProt P52789) | -0.003 | -0.017 | -0.069 | 0.043 | 0.007 | -0.056 | 0.007 | 0.05 | -0.076 | 0.004
8 | GIT1 (UniProt Q9Y2X7) | 0.029 | -0.007 | -0.015 | 0.009 | -0.08 | -0.076 | -0.002 | -0.004 | -0.047 | -0.007
9 | GRK2 (UniProt P25098) | -0.063 | 0.015 | -0.038 | 0.024 | 0.017 | 0.077 | -0.02 | 0.033 | -0.017 | -0.035
10 | HSD17B10 (UniProt Q99714) | -0.031 | -0.013 | 0.002 | -0.049 | 0.013 | 0.022 | -0.031 | -0.008 | 0 | 0.026
11 | HNRNPM (UniProt P52272) | -0.001 | 0.063 | 0.025 | -0.011 | -0.022 | 0.02 | -0.019 | -0.113 | -0.029 | 0.053
12 | HAUS5 (UniProt O94927) | -0.036 | -0.017 | -0.071 | 0.05 | 0.044 | -0.098 | -0.002 | 0.032 | -0.042 | -0.029
13 | H4C1 (UniProt P62805) | -0.043 | -0.069 | 0.032 | 0.003 | -0.16 | 0 | -0.027 | 0.006 | 0.059 | -0.044
14 | IARS2 (UniProt Q9NSE4) | -0.023 | -0.013 | -0.01 | 0.19 | -0.007 | -0.057 | 0.02 | 0.011 | -0.002 | -0.049
15 | GTF3C3 (UniProt Q9Y5Q9) | -0.043 | -0.051 | -0.093 | -0.108 | 0.017 | -0.037 | 0.009 | 0.012 | -0.045 | 0.084
16 | GNE isoform 2 (UniProt Q9Y223) | 0.012 | -0.005 | -0.053 | -0.01 | -0.011 | -0.127 | -0.008 | 0.021 | -0.031 | 0.034
17 | HS1BP3 (UniProt Q53T59) | 0.024 | -0.019 | 0.006 | -0.253 (active) | -0.047 | 0.068 | 0.021 | -0.019 | -0.048 | 0.074
18 | IMMT (UniProt C9J406) | 0.017 | 0.082 | -0.116 | -0.461 (active) | 0.003 | 0.048 | 0.015 | -0.034 | 0.03 | 0.168
19 | HDAC6 (UniProt Q9UBN7) | -0.019 | -0.085 | -0.039 | 0.014 | 0.065 | -0.017 | 0.002 | 0.012 | -0.069 | -0.01
20 | HSPA8 (UniProt E9PN89) | 0.046 | 0.05 | -0.31 | -0.706 (active) | 0.004 | 0.169 | 0.074 | 0.314 | -0.021 | 0.299
21 | HDAC1 (UniProt Q13547) | 0.004 | 0.01 | -0.014 | -0.04 | -0.029 | -0.004 | -0.015 | 0.006 | 0.036 | 0.036
22 | GSTM4 (UniProt Q03013) | -0.091 | 0.073 | -0.006 | -0.118 | -0.034 | 0.011 | -0.12 | 0.076 | 0.029 | 0.051
23 | HDGFL2 isoform 2 (UniProt Q7Z4V5) | 0.02 | 0.027 | -0.028 | -0.348 (active) | 0.037 | 0.248 (active) | 0.018 | -0.003 | 0 | 0.167
24 | IRF2BPL (UniProt Q9H1B7) | 0.017 | 0.024 | -0.006 | -0.216 | 0.006 | 0.07 | -0.005 | -0.004 | -0.015 | 0.075
25 | HNRNPH2 (UniProt P55795) | 0.025 | -0.004 | -0.097 | -0.048 | -0.024 | 0.068 | -0.032 | 0.062 | 0.018 | 0.008
26 | GTF2H4 (UniProt Q92759) | -0.026 | 0.027 | -0.025 | 0.061 | -0.01 | -0.14 | 0.031 | 0 | -0.039 | 0.038
27 | GLUD2 (UniProt P49448) | -0.009 | 0.144 | -0.097 | -0.004 | 0.001 | 0.099 | 0.03 | -0.028 | 0.049 | 0.024
28 | GMIP (UniProt Q9P107) | -0.046 | -0.015 | -0.006 | 0.029 | -0.005 | -0.024 | -0.014 | -0.049 | -0.068 | 0.041
29 | HELQ (UniProt Q8TDG4) | 0.002 | -0.009 | -0.011 | -0.014 | 0.025 | 0.012 | -0.01 | 0.042 | -0.109 | -0.033
